# According to PubChem BioAssay (NCATS):
# Inconclusive results are not listed. A call without a number means that no potency is given here. The source made the active and inactive calls. Unless noted, calls follow the shape of the full dose curve.
# How the values were obtained:
# [1] = qHTS assay for small molecule agonists of retinoid X receptor alpha signaling (AID 588544); settings: HEK293T RXRa-UAS-bla, beta-lactamase reporter, 18 h; 530 nm emission
# [2] = molecular target: Retinoic acid receptor RXR-alpha (Homo sapiens) (UniProt P19793); experiment: as above; settings: HEK293T RXRa-UAS-bla, beta-lactamase reporter, 18 h; series mostly up to 76.7 µM
# Sequence of Retinoic acid receptor RXR-alpha (Homo sapiens) (P19793 whole entry, looked up): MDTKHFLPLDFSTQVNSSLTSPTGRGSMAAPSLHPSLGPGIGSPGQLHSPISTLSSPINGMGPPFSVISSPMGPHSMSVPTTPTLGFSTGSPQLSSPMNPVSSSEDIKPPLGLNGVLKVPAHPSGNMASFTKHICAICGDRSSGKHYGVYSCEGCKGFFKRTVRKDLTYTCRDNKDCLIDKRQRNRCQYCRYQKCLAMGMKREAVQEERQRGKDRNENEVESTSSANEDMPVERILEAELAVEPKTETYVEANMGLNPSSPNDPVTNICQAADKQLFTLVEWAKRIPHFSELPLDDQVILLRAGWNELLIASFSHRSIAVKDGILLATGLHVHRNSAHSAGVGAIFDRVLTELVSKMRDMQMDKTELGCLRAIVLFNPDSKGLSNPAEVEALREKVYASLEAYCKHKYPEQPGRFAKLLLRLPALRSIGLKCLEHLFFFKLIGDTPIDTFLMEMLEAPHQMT
# [3] = molecular target: Thyroid hormone receptor beta (Homo sapiens) (UniProt P10828); experiment: qHTS assay for small molecule agonists of thyroid hormone receptor beta signaling (AID 588545); settings: TR-UAS-bla GripTite HEK 293, beta-lactamase ratio, agonist mode, 18 h, percent of T3 response, DMSO as zero; series mostly up to 76.7 µM
# Sequence of Thyroid hormone receptor beta (Homo sapiens) (P10828 whole entry, looked up): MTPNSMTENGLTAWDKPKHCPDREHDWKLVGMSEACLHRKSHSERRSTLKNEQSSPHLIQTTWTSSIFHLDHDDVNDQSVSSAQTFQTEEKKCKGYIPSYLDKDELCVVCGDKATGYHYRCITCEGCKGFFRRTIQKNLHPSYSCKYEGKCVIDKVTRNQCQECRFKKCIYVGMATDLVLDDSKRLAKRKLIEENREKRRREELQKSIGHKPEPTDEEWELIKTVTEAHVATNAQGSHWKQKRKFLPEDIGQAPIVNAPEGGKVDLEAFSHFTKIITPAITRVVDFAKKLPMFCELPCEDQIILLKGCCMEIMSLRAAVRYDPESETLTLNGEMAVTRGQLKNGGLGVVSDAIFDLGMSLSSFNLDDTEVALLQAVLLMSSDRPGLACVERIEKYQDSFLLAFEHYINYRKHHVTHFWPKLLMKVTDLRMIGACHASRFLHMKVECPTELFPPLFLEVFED
# Outline: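 HEK 293 TR-UAS-bla; agonist mode; 18 hrs, 37 C; CCF4, ex 405/em 460 and 530 nm; norm. T3 10 nM = 100%, DMSO = 0%; Hill fit → EC50, efficacy.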
# [4] = molecular target: Thyroid hormone receptor beta (Homo sapiens) (UniProt P10828); experiment: qHTS assay for small molecule antagonists of thyroid hormone receptor beta signaling (AID 588547; active = well fitted inhibition curve with a large enough effect in the signal ratio, with a control signal flat, not every such curve was filed as active; the % refers to the signal ratio;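 also: cells stimulated with 0.4 nM T3 agonist during compound exposure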); settings: TR-UAS-bla HEK293, beta-lactamase ratio, antagonist mode, 18 h
# Outline: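 TR-UAS-bla GripTite HEK293 cells in 2% charcoal/dextran FBS medium; compounds 0.59 nM to 92 uM with T3 at 0.4nM final, 18 h at 37 C. Beta-lactamase read by CCF4 fluorescence (460/530 nm); Hill fits gave IC50 and efficacy.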
# [5] = molecular target: Voltage-gated inwardly rectifying potassium channel KCNH2 (Homo sapiens) (UniProt Q12809); experiment: qHTS Assay for Small Molecule Inhibitors of the Human hERG Channel Activity (AID 588834; active = well fitted curve in the direction sought with a large enough effect; an effect the other way counts as inactive or inconclusive;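 also: top concentration of the series differs between compounds; lower thallium flux fluorescence means stronger hERG block; nearly all actives have a fitted effect of over 50% in size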); settings: U2OS BacMam hERG, FluxOR thallium flux fluorescence; series mostly up to 92.2 µM
# Sequence of Voltage-gated inwardly rectifying potassium channel KCNH2 (Homo sapiens) (Q12809 whole entry, looked up): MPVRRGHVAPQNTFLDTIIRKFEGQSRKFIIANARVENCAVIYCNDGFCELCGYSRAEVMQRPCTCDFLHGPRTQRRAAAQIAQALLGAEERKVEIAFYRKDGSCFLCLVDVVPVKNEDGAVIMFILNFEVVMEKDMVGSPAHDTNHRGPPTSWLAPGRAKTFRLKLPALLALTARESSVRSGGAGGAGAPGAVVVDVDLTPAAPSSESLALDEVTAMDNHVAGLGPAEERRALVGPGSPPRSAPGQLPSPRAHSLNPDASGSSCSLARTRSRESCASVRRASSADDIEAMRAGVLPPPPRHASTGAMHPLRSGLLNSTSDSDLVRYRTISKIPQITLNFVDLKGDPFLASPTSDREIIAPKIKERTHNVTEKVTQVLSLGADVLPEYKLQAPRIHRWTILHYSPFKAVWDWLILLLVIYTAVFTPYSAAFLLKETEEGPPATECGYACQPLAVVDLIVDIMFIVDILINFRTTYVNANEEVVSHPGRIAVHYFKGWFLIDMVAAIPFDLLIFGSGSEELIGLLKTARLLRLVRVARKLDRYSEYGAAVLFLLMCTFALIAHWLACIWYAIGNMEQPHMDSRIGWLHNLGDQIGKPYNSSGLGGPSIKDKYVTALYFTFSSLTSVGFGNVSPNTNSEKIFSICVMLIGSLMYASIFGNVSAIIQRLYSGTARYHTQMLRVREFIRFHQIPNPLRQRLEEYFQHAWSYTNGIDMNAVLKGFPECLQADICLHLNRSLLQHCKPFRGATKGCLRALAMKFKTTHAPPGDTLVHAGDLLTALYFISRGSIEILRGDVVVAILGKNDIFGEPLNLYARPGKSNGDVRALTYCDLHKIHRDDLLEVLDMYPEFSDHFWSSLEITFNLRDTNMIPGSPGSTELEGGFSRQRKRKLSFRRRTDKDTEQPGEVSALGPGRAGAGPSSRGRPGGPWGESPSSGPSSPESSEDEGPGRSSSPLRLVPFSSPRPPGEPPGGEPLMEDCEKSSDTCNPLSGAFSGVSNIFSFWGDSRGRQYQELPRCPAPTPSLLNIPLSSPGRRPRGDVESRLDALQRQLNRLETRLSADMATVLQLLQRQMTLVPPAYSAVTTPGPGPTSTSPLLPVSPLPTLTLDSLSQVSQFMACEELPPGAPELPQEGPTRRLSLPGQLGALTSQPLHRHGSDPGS
# Outline: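 hERG-BacMam U2OS, 2000 cells/well; 0.7X FluxOR loading 1 hr RT dark; cpd ~10 min 37 °C; stim buffer; FDSS fluorescence 2 min @ 1 s; AC50 Hill fit.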
# [6] = qHTS assay for small molecule activators of the nuclear factor-kappa B (NF-kB) signaling pathway (AID 651749; active = well fitted activation curve with a large enough effect in the signal ratio; the % refers to the signal ratio); settings: NF-kB-bla ME-180 cells, beta-lactamase FRET ratio, 16 h; stronger effect = higher value
# Outline: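 Incubation lasted 16 hr at 37C in 5% CO2 after 23 nL compound addition to ME-180 NF-kB-bla cells. Activation appears as beta-lactamase-mediated FRET loss.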
# [7] = qHTS assay for small molecule disruptors of the mitochondrial membrane potential - 1 hr assay (AID 651754); settings: series mostly up to 92.2 µM; also: nearly all actives have a fitted effect of over 35% in size
# Outline: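 Steps: seed HepG2 cells and let attach overnight; pin-transfer compound or vehicle; incubate 1 hr at 37C; add Mito-MPS dye for 30 min; read two-channel fluorescence for monomer and aggregate forms.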
# [8] = qHTS assay for small molecule disruptors of the mitochondrial membrane potential - 5 hr assay (AID 651755); settings: JC-1-type ratio dye; series mostly up to 92.2 µM; also: nearly all actives have a fitted effect of over 40% in size
# Outline: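 HepG2 cells (2,000/well), attached overnight, exposed to compound 5 hr at 37C, then Mito-MPS dye 30 min. Fluorescence read for monomers (490/535 nm) and aggregates (540/590 nm).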
# [9] = molecular target: Tumor necrosis factor (Homo sapiens) (UniProt P01375); experiment: qHTS assay to identify small molecules that stimulate Tumor Necrosis Factor-alpha (TNF-alpha) secretion (AID 651757; active = well fitted curve in the direction sought with a large enough effect in the signal ratio; the % refers to the signal ratio); settings: Human cells, HTRF 665/615 ratio; series mostly up to 92.2 µM
# Sequence of Tumor necrosis factor (Homo sapiens) (P01375 whole entry, looked up): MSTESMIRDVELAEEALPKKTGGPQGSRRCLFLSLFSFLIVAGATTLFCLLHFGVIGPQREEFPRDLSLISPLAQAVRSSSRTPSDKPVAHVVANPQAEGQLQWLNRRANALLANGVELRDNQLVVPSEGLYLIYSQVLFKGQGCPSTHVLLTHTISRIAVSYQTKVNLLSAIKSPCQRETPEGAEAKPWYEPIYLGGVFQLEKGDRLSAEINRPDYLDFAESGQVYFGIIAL
# Outline: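 Secreted TNF-alpha from compound-treated THP-1 cells (17 hrs, 37 C) was quantified with a homogeneous time-resolved fluorescence antibody assay.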
# [10] = molecular target: Nuclear receptor ROR-gamma (Homo sapiens) (UniProt P51449); experiment: qHTS assay for small molecule antagonists of the retinoid-related orphan receptor gamma (ROR-gamma) signaling pathway (AID 651802; active = well fitted curve in the direction sought with a large enough effect; an effect the other way counts as inactive or inconclusive;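 also: CHO cells with doxycycline-induced ROR-gamma expression; nearly all actives have a fitted effect of over 60% in size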); settings: ROR-gamma antagonist cell reporter assay; series mostly up to 92.2 µM
# Sequence of Nuclear receptor ROR-gamma (Homo sapiens) (P51449 whole entry, looked up): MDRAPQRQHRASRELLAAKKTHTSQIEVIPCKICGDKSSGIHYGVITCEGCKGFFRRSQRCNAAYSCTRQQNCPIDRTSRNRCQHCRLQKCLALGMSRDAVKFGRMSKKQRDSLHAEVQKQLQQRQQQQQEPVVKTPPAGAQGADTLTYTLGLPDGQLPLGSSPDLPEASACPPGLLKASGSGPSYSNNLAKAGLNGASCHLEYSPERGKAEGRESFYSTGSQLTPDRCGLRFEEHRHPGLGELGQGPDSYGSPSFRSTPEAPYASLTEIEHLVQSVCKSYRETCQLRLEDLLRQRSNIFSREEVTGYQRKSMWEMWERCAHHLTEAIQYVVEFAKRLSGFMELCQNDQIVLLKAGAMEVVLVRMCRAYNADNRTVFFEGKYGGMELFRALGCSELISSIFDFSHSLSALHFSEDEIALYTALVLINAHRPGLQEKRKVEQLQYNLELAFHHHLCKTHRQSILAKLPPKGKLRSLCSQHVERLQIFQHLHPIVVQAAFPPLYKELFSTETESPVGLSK
# Outline: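 Antagonism is scored as a fall in luminescence from a RORE-luciferase reporter in CHO cells expressing ROR under a TET-inducible promoter, measured 16hr after doxycycline induction in the presence of compound.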
# [11] = qHTS assay for small molecule agonists of the antioxidant response element (ARE) signaling pathway measured by Nrf2-dependant transcriptional activity (AID 720636; active = well fitted curve in the direction sought with a large enough effect in the repeat runs; an effect the other way counts as inactive or inconclusive;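 also: HepG2 cells with an ARE-driven luciferase reporter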); settings: ARE-luc HepG2, Nrf2 luciferase reporter, 16 h; series mostly up to 92.4 µM
# Outline: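 ONE-Glo luminescence, read 30 min after reagent addition at room temperature, reflected ARE reporter activity in HepG2 cells that had been incubated with compound for 16 hr at 37 C in 1% dialyzed FBS.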
# [12] = qHTS assay for small molecule antagonists of the retinoid-related orphan receptor gamma (ROR-gamma) signaling pathway - cell viability counter screen (AID 720652; active = well fitted curve in the direction sought with a large enough effect in the repeat runs; an effect the other way counts as inactive or inconclusive;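 also: CHO reporter cells with doxycycline-induced ROR-gamma expression; compound exposure lasted 16 hr before ATP read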); settings: RORgamma reporter cell line viability counter screen; series mostly up to 92.2 µM
# Outline: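 Cytotoxicity is quantified via intracellular ATP (CellTiter-Glo luminescence) in doxycycline-induced CHO ROR response element-luciferase reporter cells treated with compound for 16 hr at 37 C, 5% CO2.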
# [13] = qHTS assay for small molecule agonists of the antioxidant response element (ARE) signaling pathway measured by Nrf2-dependant transcriptional activity - cell viability counter screen (AID 720653; active = well fitted curve in the direction sought with a large enough effect in the repeat runs; an effect the other way counts as inactive or inconclusive); settings: ARE-bla HepG2 viability, CellTiter-Glo ATP luminescence, 16 h; stronger effect = lower value
# Outline: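 ARE-bla HepG2 cells treated with compounds for 16 h at 37C; this counter screen measures viability as intracellular ATP by CellTiter-Glo luminescence after 30 min at room temperature.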
# [14] = qHTS assay for small molecule activators of the p53 signaling pathway (AID 651743; active = well fitted activation curve with a large enough effect in the signal ratio, not every such curve was filed as active; the % refers to the signal ratio); settings: HCT-116 p53RE-bla, beta-lactamase FRET ratio, 16 h; stronger effect = higher value
# Outline: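 HCT-116 p53RE-bla, 4,000 cells/well; 5 h settle; cpd/DMSO 16 h, 37 C; LiveBLAzer B/G 2 h RT; fluorescence intensity.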
# [15] = qHTS assay to identify small molecules that stimulate interleukin-8 (IL-8) secretion (AID 651758; active = well fitted activation curve with a large enough effect in the signal ratio; the % refers to the signal ratio); settings: HTRF ratio (665/615); series mostly up to 92.2 µM
# Outline: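 THP-1 cells (2000/well) exposed to compound 16 h at 37 C; secreted IL-8 then detected by HTRF with cryptate- and XL665-labelled anti-IL-8 antibody pair after 1-3 h at room temperature.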
# [16] = molecular target: Peroxisome proliferator-activated receptor alpha (Homo sapiens) (UniProt Q07869); experiment: qHTS assay for small molecule agonists of the peroxisome proliferator-activated receptor alpha (PPARalpha) signaling pathway (AID 651778; active = well fitted curve in the direction sought with a large enough effect; an effect the other way counts as inactive or inconclusive); settings: PathHunter PPARalpha complementation, chemiluminescence, 6 h; stronger effect = higher value
# Sequence of Peroxisome proliferator-activated receptor alpha (Homo sapiens) (Q07869 whole entry, looked up, the tested form may be a part): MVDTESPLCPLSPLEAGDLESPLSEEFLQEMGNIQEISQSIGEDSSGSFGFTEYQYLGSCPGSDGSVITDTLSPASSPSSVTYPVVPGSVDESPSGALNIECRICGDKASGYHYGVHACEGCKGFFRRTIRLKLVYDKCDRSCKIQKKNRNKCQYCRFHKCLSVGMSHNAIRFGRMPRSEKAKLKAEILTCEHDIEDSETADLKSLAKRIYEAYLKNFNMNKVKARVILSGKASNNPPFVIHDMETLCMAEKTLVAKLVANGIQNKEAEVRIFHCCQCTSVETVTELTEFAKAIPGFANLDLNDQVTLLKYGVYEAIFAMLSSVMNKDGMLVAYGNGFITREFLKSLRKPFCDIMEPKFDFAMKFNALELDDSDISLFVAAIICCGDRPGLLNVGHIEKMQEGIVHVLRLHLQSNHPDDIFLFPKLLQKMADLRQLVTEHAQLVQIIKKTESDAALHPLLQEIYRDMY
# Outline: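 Enzyme-fragment complementation assay in which ligand-bound PPARalpha translocates and forms an active enzyme that generates chemiluminescence. Cells were plated overnight, exposed to compound for 6 hr at 37 C, and then given detection reagent for 60 min at room temperature.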
# [17] = qHTS assay for small molecule antagonists of retinoid X receptor alpha signaling (AID 588546; active = well fitted inhibition curve with a large enough effect in the signal ratio, with a control signal flat, not every such curve was filed as active; the % refers to the signal ratio;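 also: cells stimulated with 9-cis-retinoic acid as agonist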); settings: HEK293T RXRa-UAS-bla, beta-lactamase ratio, antagonist mode; measured here: W530 green channel, cytotoxicity proxy
# Outline: (§1)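 Beta-lactamase reporter inhibition, read as CCF4 fluorescence ratio (ex 405, em 460/530 nm) after 2 h at RT. HEK293T UAS-bla cells, 2500/well, were stimulated with 9-cis-RA at 500 or 100 nM final alongside test compound for 18 h at 37 C.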
# [18] = molecular target: Retinoic acid receptor RXR-alpha (Homo sapiens) (UniProt P19793); experiment: as above; settings: HEK293T RXRa-UAS-bla, beta-lactamase ratio, antagonist mode
# Outline: as §1
# [19] = qHTS assay for small molecule agonists of the antioxidant response element (ARE) signaling pathway (AID 651741; active = well fitted activation curve with a large enough effect in the signal ratio; the % refers to the signal ratio; also: potency is read from the fitted curve at half-maximal effect); settings: HepG2 ARE-bla reporter, beta-lactamase FRET ratio, 16 h; series mostly up to 96 µM
# Outline: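 HepG2 ARE-bla cells plated at 2,000 cells/well and incubated 5 h at 37 C/5% CO2 received 23 nL compound in DMSO. After 16 h at 37 C, LiveBLAzer B/G FRET substrate was applied for 2 h at room temperature and fluorescence read.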
# [20] = qHTS assay for environmental chemicals that activate the Aryl hydrocarbon Receptor (AhR) signaling pathway (AID 651777; active = well fitted curve in the direction sought with a large enough effect; an effect the other way counts as inactive or inconclusive; also: nearly all actives have a fitted effect of over 15% in size); settings: 1A2-DRE human hepatoma cells, luciferase, 24 h; activation: stronger effect = higher value
# Outline: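 Following a 24 hr incubation with test chemicals at 37 C and 5% CO2, 1A2-DRE human hepatoma cells received One-Glo reagent; after 30 min at room temperature, luciferase output reflected CYP1A2 induction via AhR.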
Compound,max response [1] [%],outcome [2],outcome [3],activity change % (negative = inhibition) [4],Potency [5],activation [6],Potency [7],Potency [8],Potency [9],Potency [10],outcome [11],Potency [12],max response [13],activation [14],Potency [15],max response [16],max response [17] [%],max response [18],Potency [19],activation [20]
Cc1ccc(C)c([N+](=O)[O-])c1,-15.2,inactive,inactive,0.688% (inactive),inactive,0.199% (inactive),inactive,inactive,inactive,inactive,inactive,inactive,-4.07% (inactive),,,,,,,
CC/C(C)=N/O,-14.2,inactive,inactive,13.4% (inactive),,,inactive,inactive,inactive,,inactive,inactive,,-0.712% (inactive),inactive,1.72% (inactive),,,,
CCC(C)(C)C,7.52,inactive,,-4.13% (inactive),inactive,,inactive,inactive,inactive,inactive,inactive,inactive,,-0.874% (inactive),inactive,-1.79% (inactive),-12.5,11.7% (inactive),inactive,-1.03% (inactive)
CC(C)=C1CCC(C)CC1=O (stereo unspecified),-4.57,inactive,,-6.39% (inactive),inactive,-0.315% (inactive),inactive,inactive,inactive,inactive,inactive,inactive,3.25% (inactive),-1.57% (inactive),inactive,-4.55% (inactive),3.58,6.87% (inactive),inactive,-0.665% (inactive)
CCCCOCCOCCOCCCC,-13.3,inactive,inactive,3.11% (inactive),,0.513% (inactive),,inactive,inactive,inactive,inactive,inactive,10.5% (inactive),-0.253% (inactive),,-5.07% (inactive),,,,-0.359% (inactive)
Oc1cccc(Nc2ccccc2)c1,-0.0784,inactive,inactive,,,0.49% (inactive),,,,inactive,inactive,inactive,-2.76% (inactive),,,-0.0901% (inactive),,,42.2 µM (active),4.89% (inactive)
C=C(C)C(=O)OCCCCCC,-12.9,inactive,inactive,6.42% (inactive),inactive,0.571% (inactive),inactive,inactive,inactive,inactive,inactive,inactive,-4.89% (inactive),-0.374% (inactive),,-8.01% (inactive),,,,
